# PAX8 inh HTS: inhibitors of PAX8-driven TPO luciferase reporter, primary screen, RMG-I cells, single concentration. SteadyGlo, 24 h. inhibition, % at 12.6 µM. hit rate 1.2% among 360,000. AID 652154, 2013;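 active = mean replicate inhibition at least 60% with every replicate also reaching 60%; inconclusive = only one of the two criteria is met; inactive = mean below 60% and not all replicates reaching 60%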;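 also: luciferase light reporting Pax8 driven TPO promoter activity; plate controls were median of neutral control wells for no effect and mitoxantrone controls for full effect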
# aSyn 5UTR inh: MLPCN primary screen, SNCA 5' untranslated region | alpha-synuclein 5'UTR reporter, inhibitor activity | inhibition, % (tested at 7.5 µM) | hit rate 0.82% among 300,000; in the data active = inhibition above about 60%; inconclusive = no clear call, values can overlap the other calls;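 also: H4 neuroglioblastoma cells stably carrying SNCA 5'UTR luciferase fusion; 0% = DMSO wells and 100% = positive control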
# Shn3 inh set2: reduction of Shn3 3'UTR firefly luciferase signal, primary screen, Schnurri-3 inhibitor project, cell-based, Clone20 osteoblasts, set 2; Clone20 osteoblast Shn3 3'UTR firefly luciferase, 24 h; inhibition, % at 12.5 µM; hit rate 0.52% among 360,000; AID 588674, 2011;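 active = mean inhibition of at least 75% with every replicate also reaching 75%; inconclusive = mean inhibition at least 75% but some replicate below; inactive = mean inhibition below 75%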;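 also: 0% = median of neutral control wells and 100% = pilot-screen positive control compound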
# TRPM1 prom inh: inhibitors of MITF-dependent TRPM1 promoter reporter, primary screen, cell-based, SK-MEL-5, single point, luciferase | SK-MEL-5 TRPM1 promoter luciferase, 24 h | inhibition, % at 12.5 µM | hit rate 0.83% among 330,000;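 active = mean inhibition across replicates of 60% or more, whatever share of single replicates reaches that level; inconclusive = some that reach 60%, reason not given; inactive = mean inhibition across replicates below 60%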
# LMP1 NFkB inh: EBV LMP1-driven NF-kappaB luciferase reporter inhibitors, primary screen, cell-based, luminescence, single point. LMP1-induced NF-kappaB luciferase reporter cells. inhibition, % at 12.5 µM. hit rate 0.69% among 350,000. AID 504558, 2011; in the data active = inhibition above about 41%; inconclusive = no clear call, values can overlap the other calls;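 also: 0% = neutral control wells and 100% = reference inhibitor control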
# Starred values were filed as active, the others as inactive; ? = inconclusive; nt = no result given. A selection: hits, their analogues and other compounds. The true share with any hit is near 2.1%.
SMILES,PAX8 inh HTS,aSyn 5UTR inh,Shn3 inh set2,TRPM1 prom inh,LMP1 NFkB inh
CCCC#Cc1ccc([C@@H]2[C@H](CO)N3CCCCN(S(=O)(=O)Cc4ccccc4)C[C@@H]23)cc1,117*,nt,nt,nt,nt
CCCn1c(N)c(N(CCOC)C(=O)c2ccc(Cl)c([N+](=O)[O-])c2)c(=O)[nH]c1=O,-2,-20,-2,4,-1
CCOc1ccccc1NC(=O)CCCNC(=O)Cn1cnc2sc(C)c(C)c2c1=O,-7,17,-2,10,-4
COc1ccc(C2=Nn3c(nnc3-c3ccccc3Cl)SC2)cc1OCC1CC1,56,nt,54,36,12
COc1ccc(O)c(/C=N/Nc2nc(C)cc(-c3ccccc3)n2)c1,1,-14,18,-17,-16
CCOc1ccc(-n2c(-c3ccc(OC)cc3)c[n+]3c2CCCCC3)cc1,99*,20,85*,77*,22
C[C@@H](C(=O)Nc1ccc2c(c1)OCCO2)n1c(=O)[nH]c2ccccc2c1=O,-92,-12,10,19,43*
CSCCC(NC(=O)c1ccco1)C(=O)NNC(=O)c1n[nH]c(=O)c2ccccc12 (configuration not stated),8,nt,-3,-2,-5
Fc1ccc(-c2nnc(NC3=NCCCCC3)o2)cc1,nt,98*,58,62*,65*
Nc1ncnc(N2CCc3ccccc32)c1[N+](=O)[O-],-48,44,-3,23,65*
Cc1nc(N)nc(N)c1Oc1ccc(Cl)cc1,0,nt,4,-8,6
O=C(Nc1ccc(CN2CCOCC2)cc1)c1cc2ccccc2o1,nt,-71,-49,-97,-15
COc1ccc(C#Cc2ccc3c(c2)O[C@H](CN(C)C(=O)c2ccccn2)[C@H](C)CN([C@@H](C)CO)S3(=O)=O)cc1,14,nt,nt,nt,nt
O=C1CCCCC1Sc1nnc(-c2ccc3c(c2)OCO3)o1 (configuration not stated),22,33,25,45,56*
COc1ccc(CCNC(=O)C2CCN(S(=O)(=O)c3ccc(C)cc3)CC2)cc1,52,28,-10,2,-35
S=C(Nc1ccccc1)Nc1nc2ccccc2n1CCOc1ccc(Cl)cc1,2,-19,-3,-7,17
COc1ccc(C(C#N)CC(=O)c2ccc(OCc3ccccc3)c(OC)c2)cc1OC (configuration not stated),20,nt,24,nt,-1
O=C(Nc1ccc(-c2nc3cc(NC(=O)c4cccs4)ccc3o2)cc1)c1cccs1,nt,-23,31,73*,-71
O=C1CN(S(=O)(=O)Cc2ccccc2)C[C@@H]2[C@@H](c3ccc(C#Cc4ccc(F)cc4)cc3)[C@H](CO)N12,53,nt,nt,nt,nt
Cc1ccc(Cn2c(O)c(N=NC(=S)Nc3ccccc3F)c3ccccc32)cc1,32,71*,34,12,26
O=C(Nc1ccccc1)N1C[C@@H]2[C@H](c3ccccc31)[C@H](CO)N2C(=O)c1cccnc1,-33,nt,nt,nt,nt
Cc1ccc(S(=O)(=O)Nc2ccc3c(c2)C(=O)N([C@@H](C)CO)C[C@@H](C)[C@@H](CN(C)C(=O)Nc2cccc4ccccc24)OCCCC[C@H](C)O3)cc1,10,nt,nt,nt,nt
COC(=O)NNC(=O)C1CCC(C(=O)NNC(=O)OC)CC1 (configuration not stated),-2,-8,3,-3,4
Cc1cccc(NC(=O)CSc2cccc3cccnc23)c1,-23,-8,-2,-20,13
CC(=O)N1c2ccc(S(=O)(=O)N3CCC(C(=O)N4CCN(c5cc(Cl)ccc5C)CC4)CC3)cc2CC1C (configuration not stated),24,-4,89*,20,12
SMILES,PAX8 inh HTS,aSyn 5UTR inh,Shn3 inh set2,TRPM1 prom inh,LMP1 NFkB inh
O=C(Nc1ccc2oc(-c3ccncc3)nc2c1)c1ccc([N+](=O)[O-])o1,32,-118,?,72*,-21
O=S(=O)(Nc1cc(Sc2cccc3cccnc23)c(O)c2ccccc12)c1ccc(F)cc1,102*,-4,nt,nt,nt
C[C@@H]1CCCCO[C@@H](CN(C)S(=O)(=O)c2ccc(Cl)cc2)[C@@H](C)CN([C@@H](C)CO)C(=O)c2cc(NS(=O)(=O)c3ccccc3)ccc2O1,23,nt,nt,nt,nt
O=C1c2cc([N+](=O)[O-])cc3cc([N+](=O)[O-])cc(c23)C(=O)N1c1ccccn1,32,-35,3,82*,-34
Cc1ccc(-c2nc(CSCC(=O)N3CCN(c4ccccn4)CC3)c(C)o2)cc1,45,22,60,nt,7
Cc1cc(C)c(S(=O)(=O)Nc2cc(SCC(=O)O)c(O)c3ccccc23)cc1C,nt,67*,nt,nt,nt
Cc1ccc(NC(=O)c2nc(S(=O)(=O)Cc3ccccc3C)ncc2Cl)cc1C,10,39,96*,78*,28
Cc1cc(C)c(CN2CCN(CCCn3cnc(C(=O)Nc4ccc(C)c(C)c4)n3)CC2)c(C)c1,40,nt,5,84*,6
CCOc1ccc(CCNC(=O)CSc2nn(-c3ccc(C)c(Cl)c3)c(=S)s2)cc1OCC,81*,13,12,5,-5
COc1cc(/C=N/Nc2nc(Nc3ccccc3)nc(N3CCCCC3)n2)ccc1OCC(=O)O,-5,-21,21,10,-3
COc1cccc(/C=C2/CCC(CN(C)C)C2=O)c1 (configuration not stated),-3,nt,78,97*,-22
C/C(=N\NC(=O)c1ccoc1C)c1ccccc1,-45,-127,-155,nt,nt
CCN(C)C1CN(Cc2cn(Cc3ccccc3)nn2)S(=O)(=O)C1 (configuration not stated),-6,nt,nt,nt,nt
CCOCCOC(=O)C(C)Oc1ccc(Oc2ncc(Cl)cc2Cl)cc1 (configuration not stated),71*,-13,4,10,-5
O=C(Cn1cnc2c(nnn2Cc2ccc(Cl)cc2)c1=O)N1CCN(c2ccccc2)CC1,51,nt,27,nt,7
COc1ccc(OC)c(CNc2ncc(-c3cccc([N+](=O)[O-])c3)n2C)c1,7,-20,28,-4,2
Cc1ccc2nc(SCC(=O)c3c(N)n(C4CC4)c(=O)[nH]c3=O)[nH]c2c1,23,nt,-1,10,-5
Cc1ccc(C(=O)c2cc([N+](=O)[O-])ccc2N2CCOCC2)c(C)c1,nt,98*,33,16,5
Cc1ccc(S(=O)(=O)Nc2ccc3c(c2)C(=O)N([C@H](C)CO)C[C@@H](C)[C@H](CN(C)C(=O)Nc2cccc4ccccc24)OCCCC[C@@H](C)O3)cc1,79*,nt,nt,nt,nt
COc1ccc(-c2cc(C(F)(F)F)nc(N)n2)cc1,-5,19,-20,-8,-4
COc1cc2oc(=O)cc(-c3ccc(-c4ccc(N(C)C)cc4)cc3)c2c(OC)c1OC,-40,nt,10,-41,42*
COc1ccc(NC(=O)CSc2nnc(-c3ccccc3)n2Cc2ccco2)cc1OC,nt,9,7,4,3
COc1cccc(/C=N/NC(=O)C(=O)Nc2ccccc2OC(F)(F)C(F)F)c1O,47,71*,83,73*,21
O=C(CN1C(=O)c2ccccc2S1(=O)=O)c1ccc(F)cc1,55,92*,80,39,69*
COc1ccccc1-n1c(C)nc2cc(C(=O)NCC3CCCO3)ccc21 (configuration not stated),13,16,-21,3,4
Cc1ccc(S(=O)(=O)Nc2ccc3c(c2)C(=O)N([C@@H](C)CO)C[C@H](C)[C@H](CN(C)S(=O)(=O)c2ccccc2)OCCCC[C@H](C)O3)cc1,67*,nt,nt,nt,nt
Cc1ccc(-c2c[n+](CC(=O)c3ccc(Br)cc3)c3n2CCCCC3)cc1,98*,19,43,-14,11
CO[C@@H]1CN(C)C(=O)c2cc(NC(=O)C3CC3)ccc2OC[C@@H](C)N(C(=O)Cc2ccccn2)C[C@H]1C,-9,nt,nt,nt,nt

# Screening results: PubChem, Broad Institute
